Screens as filed in PubChem BioAssay.
Pf Dd2 inh: inhibitors of Plasmodium falciparum Dd2 growth | P. falciparum Dd2 growth, SYBR Green, 72 h | Potency, µM (titrated, usually from 28.9 µM), hits mostly inhibitors | 120,000 compounds, 4.3% hits | AID 1347417; active = well fitted inhibition curve with a large enough effect; also: nearly all actives have a fitted effect of over 65% in size
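Infected erythrocytes (Dd2, 0.3% parasitemia, 2.5% hematocrit final) are added to compound in RPMI-1640/Albumax II medium, grown 72 h at 37C in low oxygen, then lysed with saponin/Triton-X containing SYBR Green and read by fluorescence.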
Hits are given with their value; – = inactive; [ ] = remark or other dose. Only a selection was taken, and hits are over-represented in it overall.

SMILES | Pf Dd2 inh
COc1ccc(Cl)cc1NC(=O)C1CCN(c2nnc(C)c3c(C)n(-c4ccccc4)nc23)CC1 | –
Cc1ccc(CN2CCCN(Cc3ccncc3)C(c3ccccc3)CC(=O)NCC2)o1 (stereo unspecified) | 1.8µM
CC(C)CN(C1CCOCC1)C1CN(S(=O)(=O)c2cn(C)cn2)C1 | –
CCc1ccc(S(=O)(=O)c2nnn3c2nc(NCc2ccc(F)cc2)c2ccccc23)cc1 | –
O=C(c1cc(F)ccc1F)N1CCC[C@H]1c1nc(-c2ccc(F)cc2)no1 | –
Cc1nn(C)c2ncnc(N3CCC4(C3)C(=O)N(CC(N)=O)c3ccccc34)c12 (stereo unspecified) | –
CC1=NS(=O)(=O)N(Cc2ccccc2)C=C1C(=O)OCc1nc(-c2ccccc2F)no1 | –
COCCN1C[C@H]2CN(Cc3ccccn3)CCN2C1=O | –
Cc1cn2nnc(C(=O)NCCCc3ccccc3)c2c(=O)[nH]1 | –
CCc1noc(C)c1C(=O)N1CCCC(CO)(CC=C(C)C)C1 (stereo unspecified) | –
COc1cccc(C(=O)N2CCC3(CC2)OCC(C(=O)NC(C)C)N3C(=O)c2ccccc2C)c1 (stereo unspecified) | –
CC1CCN(C(=O)c2ccccc2OCC2CCCNC2)CC1 (stereo unspecified) | –
C[S+](=O)([O-])N1CCC2(C1)OC(=O)Nc1cnccc12 (stereo unspecified) | –
COCc1cc(=O)n(CC(=O)Nc2ccc(OC)c(Cl)c2)c(N2CCOCC2)n1 | –
COc1ccc(CN2CCOC[C@H](Oc3cccc(C)n3)C2)cc1 | –
COc1ccc(CCN2C(=O)c3[nH]nc(-c4ccccc4O)c3C2c2ccc(O)c(OC)c2)cc1 (stereo unspecified) | 10µM
CC(=O)N1CCc2c(sc(NC(=O)CSc3ccc(F)cc3)c2-c2nc3ccccc3s2)C1 | –
COc1cccc(OC)c1C(=O)Nc1nc2c(s1)CCc1ccccc1-2 | –
CCCN(CC1CCOC1)S(=O)(=O)c1ccc(C(C)C)cc1 (stereo unspecified) | –[5.79 µM]
Cc1nc(C)c(C(=O)NCC23CCC=C2N(CC2CC2)C(=O)CC3)s1 (stereo unspecified) | –
CCCOCCNC(=O)c1c(C)noc1-c1cccc(F)c1 | –
CCNC(=O)N1CCc2cc(OC)c(OC)cc2C1CNC(=O)C1CC1 (stereo unspecified) | –
COCc1cc(Cn2cc(-c3cncnc3)nn2)[nH]n1 | –
COc1ccc(-c2cc3nc(C)c(CCC(=O)N4CCN(c5ccc(F)cc5)CC4)c(C)n3n2)c(OC)c1 | 10µM
COC(=O)[C@@H]1Cc2c([nH]c3ccccc23)[C@H]2C[C@@H](NCCc3cnc[nH]3)C[C@@H](c3cccc(Cl)c3)N21 | –
SMILES | Pf Dd2 inh
O=C(NC1CCN(Cc2ccccc2)CC1)C1(CCO)CCN(c2ncccn2)C1 (stereo unspecified) | –
O=C(Nc1cccc(-c2ccc(N3CCOCC3)nn2)c1)Nc1ccc2c(c1)CCC2 | –
COc1ccc(CCNC(=O)C2(c3ccc(Cl)cc3)CCOCC2)cc1 | –
O=C(Nc1cccc(Cl)c1Cl)c1ccc2c(c1)N(Cc1cccc(Cl)c1)C(=O)c1ccccc1S2=O (stereo unspecified) | –[0.594 µM]
O=C(N[C@@H]1CN(Cc2ccncc2F)C[C@H]1CO)C1CC1 | –
CCS(=O)(=O)c1ncc(N(Cc2ccccc2)Cc2ccco2)c(C(=O)Nc2ccc(C)c(C)c2)n1 | 5µM
O=C(O)C1(Oc2ccc3ncccc3c2)CCN(Cc2ncc[nH]2)CC1 | –
CN1CCN(C(=O)c2ccc(N3CC4CC(C3)[C@H]3CCCC(=O)N3C4)nc2)CC1 (stereo partly specified) | –
O=C(COc1ccc(F)cc1)Nc1cccc(-c2nnc3n2CCCC3)c1 | 8.91µM
Cc1cccc(-n2nc(C)c(CCC(=O)N3CCSCC3)c2Oc2ccccc2C)c1 | 8.91µM
O=C(Cc1ccncc1)N1CCC(N2C(=O)C3(CCCCC3)C2c2ccccc2)CC1 (stereo unspecified) | –
Cc1ccccc1Cn1c(=O)n(CC2CCC(C(=O)N3CCOCC3)CC2)c(=O)c2sccc21 (stereo unspecified) | –
O=C(c1cccs1)N1CCN(Cc2cc(C3CC3)n[nH]2)CC(O)C1 (stereo unspecified) | –
COCCNC(=O)c1ccc2c(c1)N(Cc1cccc(Cl)c1)C(=O)c1ccccc1S2=O (stereo unspecified) | –
CCc1ccc(CNC(=O)c2ccc(CSc3nc4ccncc4n3Cc3ccc(OC)cc3)cc2)cc1 | 12.6µM
Cc1cccc(C(=O)N2CCC(c3noc(CO)n3)C2)c1 (stereo unspecified) | –
COc1ccc(OC2CN(Cc3ccc(F)cc3)C2)cc1 | –
CC(C)NC(=O)N1CCCC1c1nnc2n1CCNC2 (stereo unspecified) | –
COc1ncc(C(=O)N2CC[C@](C)(O)[C@@H](O)C2)nc1OC | –
CC(C)CNC(=O)N1CC(Oc2ccccc2-c2nc(-c3ccccc3)no2)C1 | –
Cc1cn2nnc(C(=O)NCCC3=CCCCC3)c2c(=O)[nH]1 | 10µM
Cc1ccccc1Oc1c(CCC(=O)N2CCSCC2)c(C)nn1-c1ccc(F)cc1 | –
CCOc1ccc(-c2cccc(NS(=O)(=O)c3ccc(C)s3)c2)nn1 | –
CC(=O)N1c2ccc(S(=O)(=O)NCc3ccccc3Cl)cc2CC1C (stereo unspecified) | –
Cc1ccc2oc3c(c(=O)c2c1)C(c1ccc(O)cc1)N(CCCN(C)C)C3=O (stereo unspecified) | –
SMILES | Pf Dd2 inh
CC(C)C(=O)N1Cc2ccccc2CC2(CCCCN2Cc2ccccn2)C1 (stereo unspecified) | 12.6µM
COc1ccc(C)cc1NC(=O)N1CCCC2(C1)Nc1cccnc1NC2=NC1CCCC1 (stereo unspecified) | 1.26µM
CCCN(C)C(=O)c1cn2cc(-c3cccc(Cl)c3)n(CC=C(C)C)c(=O)c2n1 | 13µM
CCCCN(CC)CCCNC(=O)c1cc2c(-c3ccc(OC)c(OC)c3)nn(C)c2s1 | 7.94µM
Cc1cccc(C(=O)N2CCCCCNC(=O)[C@H]3C[C@H](C(=O)N4CCc5ccccc5C4)C[C@H]32)c1 | 8.91µM
O=C(O)COc1ccc(-c2nccc3c2C(=O)N(Cc2cccc(C(F)(F)F)c2)CC(COc2ccc(OC(F)(F)F)cc2)O3)cc1 (stereo unspecified) | –
CCOCCCNC(=O)c1cc2c(-c3ccc(OC)c(OC)c3)nn(C)c2s1 | –
CC1(C(=O)Nc2ccc(F)cc2)CN(Cc2ccccc2)Cc2ccc(N3CCOCC3)nc21 (stereo unspecified) | 6.3µM
CCCCn1c(COc2cccc(OC)c2)nc2ccccc21 | –
O=C(c1ccc(Cl)cc1)N1CC2(CCCN2Cc2ccc(Cl)cc2)Cc2ccccc21 (stereo unspecified) | 10µM
CCCN(CCC)CCCNC(=O)C1CCN(S(=O)(=O)c2cccc3nsnc23)CC1 | –
CC1CCc2c(sc(NC(=O)C3c4ccccc4Oc4ccccc43)c2C(=O)OC(C)C)C1 (stereo unspecified) | –
CCCCNC(=O)CCC(=O)NNc1nc2ccccc2c2nc(-c3ccccc3)nn12 | –
Cc1ccc(C)c(NC(=O)Cn2c(C)cc3nc4n(c(=O)c32)CCCCC4)c1 | –
